# Inconclusive results are not listed. Unmarked numbers belong to inactive results. Activity calls are given as the source filed them. Calls follow the shape of the dose curve; as a rule, active = well fitted cell-killing curve with a large enough effect; inconclusive = small, poorly fitted or top-dose-only effect, or effect the other way; inactive = flat fitted curve, though single readings scatter.
# System: HeLa
# Assay: Primary qHTS to identify gynecologic anti-cancer compounds using libraries of approved drugs and bioactive compounds (AID 1345084); also: nearly all actives have a fitted effect of over 55% in size
# Conditions: Gynecologic cancer cell panel viability, ATPlite luminescence, 48 h; series mostly up to 57.5 µM; activity change, negative = cytotoxicity: at the top concentration
# Method in brief: (§1)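 Five-concentration response, 48 h; readout is ATP-driven luciferase luminescence.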
# % is scaled to controls: 0 for no effect and ±100 for the full control effect.
Structure (SMILES),"activity change, negative = cytotoxicity [%]",Potency
CN(C)c1ccc(C2Nc3ccc4ccccc4c3C3=C2C(=O)CC(C)(C)C3)cc1Br (configuration not stated),-1.61,–
COc1ccc2nc(S(=O)Cc3ncc(C)c(OC)c3C)[nH]c2c1 (configuration not stated),-22,–
CCC(C)n1ncn(-c2ccc(N3CCN(c4ccc(OC[C@H]5CO[C@](Cn6cncn6)(c6ccc(Cl)cc6Cl)O5)cc4)CC3)cc2)c1=O (some centres not stated),–,inactive
Cc1ccnc(NS(=O)(=O)c2ccc(NC(=O)Nc3ccc(S(=O)(=O)Nc4nccc(C)n4)cc3)cc2)n1,0.105,–
OC(CN1CCC(Cc2ccc(F)cc2)CC1)c1ccc(Cl)cc1 (configuration not stated),-3.19,–
NC(=O)c1cnccn1,18.1,–
CC[C@@H](C)[C@H](NC(=O)[C@H](CC1CCCCC1)NC(=O)c1ccno1)C(=O)N1CCC2(CCc3ccccc32)CC1,-7.17,–
Cc1ccc(N(CC2=NCCN2)c2cccc(O)c2)cc1,-1.1,–
C[C@@H]1CN(Cc2ccc(F)cc2)[C@@H](C)CN1C(=O)c1cc2c(C(=O)C(=O)N(C)C)cn(C)c2cc1Cl,-0.217,–
Cc1cn[nH]c1,15.6,–
Cc1n[nH]c(C)c1Cc1sc2c(c1C(=O)N1C[C@H](O)CO1)c(=O)n(C)c(=O)n2CC(C)C,-0.658,–
CCCc1nn(C)c2c(=O)[nH]c(-c3cc(S(=O)(=O)N4CCN(C)CC4)ccc3OCC)nc12,–,inactive
NNCCc1ccccc1,-2.21,–

# System: Hek293T
# Assay: as above
# Conditions: Gynecologic cancer cell panel viability, ATPlite luminescence, 48 h, control line for the selectivity index; series mostly up to 57.5 µM; activity change, negative = cytotoxicity: at the top concentration
# Method in brief: as §1
Structure (SMILES),"activity change, negative = cytotoxicity [%]",Potency
CN(C)c1ccc(C2Nc3ccc4ccccc4c3C3=C2C(=O)CC(C)(C)C3)cc1Br (configuration not stated),4.57,–
COc1ccc2nc(S(=O)Cc3ncc(C)c(OC)c3C)[nH]c2c1 (configuration not stated),-24.8,–
CCC(C)n1ncn(-c2ccc(N3CCN(c4ccc(OC[C@H]5CO[C@](Cn6cncn6)(c6ccc(Cl)cc6Cl)O5)cc4)CC3)cc2)c1=O (some centres not stated),–,inactive
Cc1ccnc(NS(=O)(=O)c2ccc(NC(=O)Nc3ccc(S(=O)(=O)Nc4nccc(C)n4)cc3)cc2)n1,13.1,–
OC(CN1CCC(Cc2ccc(F)cc2)CC1)c1ccc(Cl)cc1 (configuration not stated),2.4,–
NC(=O)c1cnccn1,7.33,–
CC[C@@H](C)[C@H](NC(=O)[C@H](CC1CCCCC1)NC(=O)c1ccno1)C(=O)N1CCC2(CCc3ccccc32)CC1,-3.71,–
Cc1ccc(N(CC2=NCCN2)c2cccc(O)c2)cc1,-19.2,–
C[C@@H]1CN(Cc2ccc(F)cc2)[C@@H](C)CN1C(=O)c1cc2c(C(=O)C(=O)N(C)C)cn(C)c2cc1Cl,-2.79,–
Cc1cn[nH]c1,-12.3,–
Cc1n[nH]c(C)c1Cc1sc2c(c1C(=O)N1C[C@H](O)CO1)c(=O)n(C)c(=O)n2CC(C)C,-12.1,–
CCCc1nn(C)c2c(=O)[nH]c(-c3cc(S(=O)(=O)N4CCN(C)CC4)ccc3OCC)nc12,–,inactive
NNCCc1ccccc1,-3.91,–

# System: JEG-3
# Assay: as above
# Conditions: Gynecologic cancer cell panel viability, ATPlite luminescence, 48 h; series mostly up to 57.5 µM; activity change, negative = cytotoxicity: at the top concentration
# Method in brief: as §1
Structure (SMILES),"activity change, negative = cytotoxicity [%]",Potency
CN(C)c1ccc(C2Nc3ccc4ccccc4c3C3=C2C(=O)CC(C)(C)C3)cc1Br (configuration not stated),-4.9,–
COc1ccc2nc(S(=O)Cc3ncc(C)c(OC)c3C)[nH]c2c1 (configuration not stated),-23.6,–
CCC(C)n1ncn(-c2ccc(N3CCN(c4ccc(OC[C@H]5CO[C@](Cn6cncn6)(c6ccc(Cl)cc6Cl)O5)cc4)CC3)cc2)c1=O (some centres not stated),–,inactive
Cc1ccnc(NS(=O)(=O)c2ccc(NC(=O)Nc3ccc(S(=O)(=O)Nc4nccc(C)n4)cc3)cc2)n1,5.63,–
OC(CN1CCC(Cc2ccc(F)cc2)CC1)c1ccc(Cl)cc1 (configuration not stated),1.25,–
NC(=O)c1cnccn1,-2.43,–
CC[C@@H](C)[C@H](NC(=O)[C@H](CC1CCCCC1)NC(=O)c1ccno1)C(=O)N1CCC2(CCc3ccccc32)CC1,11.7,–
Cc1ccc(N(CC2=NCCN2)c2cccc(O)c2)cc1,2.41,–
C[C@@H]1CN(Cc2ccc(F)cc2)[C@@H](C)CN1C(=O)c1cc2c(C(=O)C(=O)N(C)C)cn(C)c2cc1Cl,-31.4,–
Cc1cn[nH]c1,-14.4,–
Cc1n[nH]c(C)c1Cc1sc2c(c1C(=O)N1C[C@H](O)CO1)c(=O)n(C)c(=O)n2CC(C)C,-16.8,–
CCCc1nn(C)c2c(=O)[nH]c(-c3cc(S(=O)(=O)N4CCN(C)CC4)ccc3OCC)nc12,–,inactive
NNCCc1ccccc1,-6.53,–

# System: OV90
# Assay: as above
# Conditions: Gynecologic cancer cell panel viability, ATPlite luminescence, 48 h; series mostly up to 57.5 µM; activity change, negative = cytotoxicity: at the top concentration
# Method in brief: as §1
Structure (SMILES),"activity change, negative = cytotoxicity",Potency
CN(C)c1ccc(C2Nc3ccc4ccccc4c3C3=C2C(=O)CC(C)(C)C3)cc1Br (configuration not stated),-8.96%,–
COc1ccc2nc(S(=O)Cc3ncc(C)c(OC)c3C)[nH]c2c1 (configuration not stated),-14.8%,–
CCC(C)n1ncn(-c2ccc(N3CCN(c4ccc(OC[C@H]5CO[C@](Cn6cncn6)(c6ccc(Cl)cc6Cl)O5)cc4)CC3)cc2)c1=O (some centres not stated),1.4% [at 25.3 µM],–
Cc1ccnc(NS(=O)(=O)c2ccc(NC(=O)Nc3ccc(S(=O)(=O)Nc4nccc(C)n4)cc3)cc2)n1,-6.43%,–
OC(CN1CCC(Cc2ccc(F)cc2)CC1)c1ccc(Cl)cc1 (configuration not stated),3.9%,–
NC(=O)c1cnccn1,2.24%,–
CC[C@@H](C)[C@H](NC(=O)[C@H](CC1CCCCC1)NC(=O)c1ccno1)C(=O)N1CCC2(CCc3ccccc32)CC1,7.06%,–
Cc1ccc(N(CC2=NCCN2)c2cccc(O)c2)cc1,1.78%,–
C[C@@H]1CN(Cc2ccc(F)cc2)[C@@H](C)CN1C(=O)c1cc2c(C(=O)C(=O)N(C)C)cn(C)c2cc1Cl,10.4%,–
Cc1cn[nH]c1,2.97%,–
Cc1n[nH]c(C)c1Cc1sc2c(c1C(=O)N1C[C@H](O)CO1)c(=O)n(C)c(=O)n2CC(C)C,-39.4%,–
CCCc1nn(C)c2c(=O)[nH]c(-c3cc(S(=O)(=O)N4CCN(C)CC4)ccc3OCC)nc12,–,inactive
NNCCc1ccccc1,-3.2%,–
